CYP2C9 activ: increases human cytochrome P450 2C9 activity. hit rate 1.4% among 96,000. P11712. activation factor at 5 µM. recombinant CYP2C9, luciferin-H conversion, luminescence; hits give high values; factor 1 = untreated enzyme, 0 = blocked. AID 1024;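 active = activation factor of 2 or more for CYP2C9 at a 5 µM dose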
CYP2C9 inhib: blocks human cytochrome P450 2C9. P11712. inhibition, % at 5 µM. CYP2C9 Supersomes, luciferin-H conversion, luminescence. AID 777. hit rate 20% among 96,000;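 active = blocking of liver enzyme CYP2C9 beyond about 50% at 5 µM, limit read from the data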
PLK1 kinase inh: PLK1 (human) kinase inhibition. recombinant PLK1 kinase, TR-FRET peptide phosphorylation. inhibition, % at 10 µM. hit rate 0.53% among 97,000. AID 619;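 active = inhibition of 50% or more in the single-concentration screen; inactive = inhibition below 50%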
CYP2C19 inhib: human CYP2C19 inhibition. P33261. AID 778. CYP2C19 Supersomes, luciferin-H EGE luminescence, 30 min. hit rate 21% among 96,000. inhibition, % at 5 µM;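 active = CYP2C19 inhibition above a set limit at 5 µM in the primary screen, cut at about 50% in these data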
Target sequence (P33261 whole entry, looked up): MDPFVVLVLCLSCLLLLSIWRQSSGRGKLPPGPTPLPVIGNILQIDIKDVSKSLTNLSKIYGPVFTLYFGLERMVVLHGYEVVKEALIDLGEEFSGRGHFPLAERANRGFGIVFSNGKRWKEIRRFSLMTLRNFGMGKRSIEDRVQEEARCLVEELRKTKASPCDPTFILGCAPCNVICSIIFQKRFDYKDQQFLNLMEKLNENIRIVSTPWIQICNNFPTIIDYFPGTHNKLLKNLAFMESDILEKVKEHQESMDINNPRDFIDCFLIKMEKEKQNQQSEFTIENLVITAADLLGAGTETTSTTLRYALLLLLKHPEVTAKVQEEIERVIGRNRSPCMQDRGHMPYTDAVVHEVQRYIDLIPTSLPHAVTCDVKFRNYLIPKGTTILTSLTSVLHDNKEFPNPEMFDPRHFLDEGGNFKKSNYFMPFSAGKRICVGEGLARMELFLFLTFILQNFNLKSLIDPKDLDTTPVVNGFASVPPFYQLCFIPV
Plk1 PBD FP: inhibitors of human Plk1 polo box domain binding | P53350 | Plk1 PBD phosphopeptide binding, fluorescence polarization | inhibition, %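 (tested at about 20 µM)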 | hit rate 0.13% among 97,000 | AID 693; in the data active = inhibition above about 34%, passing the limit was not always enough
CYP2C19 act: increases human CYP2C19 enzyme activity. recombinant CYP2C19, luciferin-H EGE luminescence; hits give high values; 0 = fully inhibited enzyme, 1 = untreated enzyme. activation factor at 5 µM. 96,000 tested, under 10 active;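 active = activation factor of at least 2 at 5 µM in the primary screen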
Each line names hits and unclear results; the compound was inactive in the other large screens. Compounds with a hit are over-represented: about 28% of the library has one in this group of screens.

O=C(C1CCCN(S(=O)(=O)c2cnc[nH]2)C1)N1CC(=O)N(CCc2ccccc2)C(=O)C1 (stereo not given)	none
CCOC(=O)C1CCCN(CC(=O)Nc2c(C(=O)OC)[nH]c3ccc(Br)cc23)C1 (stereo not given)	CYP2C9 inhib 58, CYP2C19 inhib 52
CSc1cc(-c2ccccc2)n(Cc2ccc(Cl)cc2Cl)c(=O)c1C#N	CYP2C9 inhib 51
COC(=O)c1cccc(NC(=O)NC2CCCN2S(=O)(=O)c2ccc(Cl)cc2)c1 (stereo not given)	CYP2C9 inhib 54.4
CC(C)C(OC(=O)c1cccs1)C(=O)NCc1cccs1 (stereo not given)	CYP2C9 inhib 65.5, CYP2C19 inhib 91.4
Cc1ccc(C)c(NC(=O)c2sc(Cl)nc2-c2ccccc2)c1	none
COC(=O)c1cn(CC(=O)NC2CCCCCC2)c2ccccc12	none (no result: CYP2C9 activ, CYP2C9 inhib, CYP2C19 inhib, CYP2C19 act)
CCOC(=O)N1CCN(C(=O)CSCC(=O)Nc2nc(-c3ccc4c(c3)OCO4)cs2)CC1	CYP2C9 inhib 73
COc1ccc(C)cc1S(=O)(=O)N(CC(=O)O)c1ccc(F)cc1	none
Cc1ccc(OCC(=O)Nc2cccc3nsnc23)c(C)c1	CYP2C19 inhib 74
O=C(CCOc1ccccc1)Nc1ccccc1	CYP2C19 inhib 62
COc1ccc(N2CCN(C(=O)CCCn3c(=S)[nH]c4cc5c(cc4c3=O)OCO5)CC2)cc1	CYP2C9 inhib 74
CC(=O)N1CCC(N(C(=O)Nc2ccc(F)cc2)C2CCCC2)CC1	none
COc1cccc(N2CCN(C(=S)Nc3cccc(C)c3)CC2)c1	none
CCc1cn(S(=O)(=O)c2ccccc2OC)nc1N	CYP2C19 inhib 50.0
CCCN(CCC)CCNS(=O)(=O)c1ccc2c(c1)CCN2C(=O)C1CCC1	CYP2C19 inhib 94
Cn1nnnc1SCC(=O)N1CCCc2ccccc21	none (no result: CYP2C9 activ, CYP2C9 inhib, CYP2C19 inhib, CYP2C19 act)
COC(=O)C(NC(=O)c1ccc(Cl)cc1)(Nc1nc(C)cs1)C(F)(F)F (stereo not given)	CYP2C19 inhib 73.6
O=C(c1ccc(CS(=O)(=O)c2cccc(C(F)(F)F)c2)o1)N1CCN(c2ccccn2)CC1	CYP2C9 inhib 60, CYP2C19 inhib 54
COc1ccc(N2CC(C(=O)Nc3ccc4c(c3)OCO4)CC2=O)cc1 (stereo not given)	none
COc1ccc(N2CCN(C(=O)c3cn(C4CCCC4)c(=O)c4c3c3ccccc3n4C)CC2)cc1	CYP2C9 inhib 90, CYP2C19 inhib 77
Cc1cc(C)cc(N(CC(=O)NCc2cccnc2)S(C)(=O)=O)c1	CYP2C19 inhib 64
Oc1ccc(/C=C/c2nc(-c3ccccc3O)n(-c3ccccc3)n2)cc1	none
COc1ccc2cc(CN(C(=O)Nc3ccccc3OC)C3CCCC3)c(=O)[nH]c2c1	CYP2C9 inhib 51
COc1ccc(C(=O)CSc2nnc(-c3ccco3)n2CC2CCCO2)cc1 (stereo not given)	none
O=C(c1ccc2c(c1)OCCCO2)c1cccs1	CYP2C9 inhib 60, CYP2C19 inhib 74
CC1=C(C(=O)N2CCCCCC2)C2(CCC(C)CC2)OC1=O (stereo not given)	none
COc1ccc(CCNc2nc(C)cc(=O)[nH]2)cc1OC	none (no result: CYP2C9 activ, CYP2C9 inhib, CYP2C19 inhib, CYP2C19 act)
Cc1ccc(C(=O)N/C(=C/c2cccs2)C(=O)N2CCCCCC2)cc1	CYP2C9 inhib 51
O=C(COc1ccccc1)Nc1sc2c(c1C(=O)NCc1cccnc1)CCCC2	CYP2C9 inhib 96
COC(=O)c1[nH]c2ccc(F)cc2c1NC(=O)CCN1CCN(Cc2ccc3c(c2)OCO3)CC1	none
Cc1cc(NC(=O)CS(=O)(=O)c2cn(Cc3cccc(F)c3)c3ccccc23)no1	CYP2C9 inhib 71.5, CYP2C19 inhib 57.3
COc1cc(NS(=O)(=O)c2cccc3nsnc23)c(C(=O)O)cc1OC	none
CCCNC(=S)Nc1ccc(Nc2ccccc2)cc1	none
Cc1ccc(C)n1-c1ccc(C(=O)NCC2CCCO2)cc1 (stereo not given)	CYP2C19 inhib 58
C=CCOn1c(C)c(C(C)=O)c2c3no[n+]([O-])c3ccc21	none (no result: CYP2C9 activ, CYP2C9 inhib, CYP2C19 inhib, CYP2C19 act)
COc1cc(C)nc(N2CCCC(C(=O)Nc3cc(Cl)ccc3OC)C2)n1 (stereo not given)	CYP2C19 inhib 84.4
CCC(=O)N1c2ccc(C)cc2C2=NNC(=S)NC21O (stereo not given)	none
O=c1oc2c(CN3CCCCCC3)c(O)ccc2cc1-c1nc2ccccc2[nH]1	none (no result: PLK1 kinase inh, Plk1 PBD FP)
O=C(Nc1cccnc1)C1OCCc2ccccc21 (stereo not given)	none
O=C(O)CCC(=O)N1CCc2cc(S(=O)(=O)NC3CCCC3)ccc21	none
O=C(CSc1nnnn1C1CCCC1)N1CCCc2ccccc21	CYP2C19 inhib 91.0
Cc1ccc(C(=O)NC(=S)Nc2ccc3c(c2)OCCO3)c(C)c1	none
COc1ccc(S(=O)(=O)Nc2ccc(NC(C)=O)cc2)cc1	CYP2C9 inhib 90.1, CYP2C19 inhib 97.3
N#Cc1nc(-c2ccc(F)cc2)oc1NCc1ccccc1	none
COc1ccc(-c2cc(-c3ccccc3)c(C#N)c(S(C)(=O)=O)n2)cc1	none
c1csc(C(c2nnnn2C2CCCC2)N2CCCC3(CCCCC3)C2)c1 (stereo not given)	CYP2C9 inhib 56
COc1ccc2c(CSc3nc4nc(C)cc(C)n4n3)cc(=O)oc2c1	CYP2C9 inhib 85, CYP2C19 inhib 72
CCCc1cc(=O)[nH]c(-n2[nH]c3c(c2=O)CCCC3)n1	none
COc1ccc(/C=C(\NC(=O)c2ccccc2)C(=O)N/N=C/c2ccncc2)cc1	none (no result: CYP2C19 inhib, CYP2C19 act)
COCCn1c(SCC(=O)Nc2cccc(OC)c2)nnc1-c1ccccc1	none
Cc1ccc(S(=O)(=O)/C(C#N)=C/c2c(N3CCC(C(N)=O)CC3)nc3ccccn3c2=O)cc1	CYP2C9 inhib 92.0
Cc1ccc(S(=O)(=O)N2CCC(C(=O)NCCc3ccc(S(N)(=O)=O)cc3)CC2)cc1	none
COc1ccc(NC(=O)C2CCCCN2N)cc1OCC(C)C (stereo not given)	CYP2C19 inhib 93.7
CCCCOc1cccc(C(=O)N(Cc2ccco2)C2CCS(=O)(=O)C2)c1 (stereo not given)	CYP2C9 inhib 82
COc1ccccc1N1C(=O)CC(N2CCc3ccccc32)C1=O (stereo not given)	CYP2C19 inhib 91
COc1ccc(CN/C(C)=C(/C#N)C(N)=O)cc1OC	none
COC(=O)c1ccc(NC(=O)CSc2nnc(-c3ccncc3)n2N)cc1	none
CC(=O)Nc1cccc(OCC(=O)NS(=O)(=O)c2ccc(C)cc2)c1	none
COC(=O)c1ccc(CSc2nnc(CNC(=O)c3ccc(OC)cc3)o2)o1	none
O=c1c2cc(N3CCOCC3)ccc2[nH]c(=S)n1CCCN1CCN(c2ccccc2F)CC1	none (no result: PLK1 kinase inh, Plk1 PBD FP)
Cc1cccc(N2C(=O)CS/C2=N\NC(=O)c2ccc(Cl)cc2)c1C	none (no result: CYP2C9 activ, CYP2C9 inhib, CYP2C19 inhib, CYP2C19 act)
COc1ccc(C)cc1NC(=O)CSc1nnc(-c2cc3cccc(OC)c3o2)n1N	none
CCOP(=O)(O)c1ccccc1OCCCCCOc1ccccc1P(=O)(O)OCC	none
CCn1c2ccccc2c2cc(NC(C)=O)ccc21	CYP2C19 inhib 98
Cc1ccccc1NC(=O)c1cccc(OCc2c(C)noc2C)c1	none
Cc1ccccc1NC(=O)C1CCCN1C(=O)NC1CCCCC1 (stereo not given)	none
O=C(c1ccc(CS(=O)(=O)Cc2ccc(Cl)cc2)o1)N1CCCC1	none

Compound activity: PubChem, several laboratories
